One assay deals with MYH14. Briefly: pooled miR-30 sensor sort-seq; sequence = guide strand. The note with it: shRNA.
TCATCTGCCATCTCATCCCGGT registered a sensor-assay potency score (higher = more potent) of -0.0949. The sequence TTCACCTTGGTAAACAGCCGCC registered a sensor-assay potency score (higher = more potent) of -0.755.

Take TTGAGGCGCAGAACCAGCCAGC: the sensor-assay potency score (higher = more potent) is -0.999. For the sequence TTTCCGTCTTCCCAGCTCCAGA, the sensor-assay potency score (higher = more potent) is -1.5. The same measure, in the same setting: as for TTCCTCTGCCTCCTCGTCGGAT, the figure is -1.06; as for TTGTAGTCGACCTTGCCCGCGT, -0.308. As for TTGGTGTTTTCCGTCTTCCCAG, the sensor-assay potency score (higher = more potent) was -1.05. For the sequence TAGTGGAGAACACTGAAGTCGG, the sensor-assay potency score (higher = more potent) is -0.73. TAGAGCTGTCCCACTGTCCGGA: the sensor-assay potency score (higher = more potent) stood at 0.0775. Same read-out and setting: for TTGTCATTCTTCACTGTCTTGG the value was -0.287; for TCTGGTCTCTTGCTCTAGCTGC, -0.396; for TGTCAGGATCTCGTATCGCTGC, -0.48.

A further assay addresses MYL4. The assay is described as above. The note with it: shRNA.
Sequence TCTATCTTTACACTCTTGGGGT had a sensor-assay potency score (higher = more potent) of 0.0138.

TCGGCAGTGAAGTCTATCTTTA came in with a sensor-assay potency score (higher = more potent) of -1.13.

TTTATTAACAGGGAGGGCCTGT gave a sensor-assay potency score (higher = more potent) of -0.299. Regarding TAGGTGATCTTCATCTCTCCAG, the sensor-assay potency score (higher = more potent) is -0.392. On the same count and under the same terms, for TATCTTTACACTCTTGGGGTCA the value was -0.527. As for AAGTCTATCTTTACACTCTTGG, the sensor-assay potency score (higher = more potent) was -0.446.

On to TGAACTCTTCAATCTGGTCGGC, for which the sensor-assay potency score (higher = more potent) is 0.0317. On the same count and under the same terms, for TCTTCATCTCTCCAGTCGGGGT the value was -1.55; for TCTTTGAACTCTTCAATCTGGT, -0.00801.

The record behind these values is the OligoGym collection.
Also: reference of the scale not given here.
